In the library only some 5.7% were active in any assay of this set; here they are far more common.
ssDAF12 agonist = S. stercoralis DAF-12 activation, primary screen. actives 1% (n = 370,000). AID 652126. HEK293 ssDAF-12/GRIP1 lit1-tk-luc reporter, luminescence; % of 3 µM dafachronic acid response. activation, % at 6.8 µM;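 active = activation above the mean over all tested compounds plus 3 SD, cut at about 0.9% in these data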;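 note: 0% = DMSO-only wells and 100% = 3 µM delta7-dafachronic acid wells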
DAX1 inh-1 = DAX1 (NR0B1) inhibition, primary screen; HEK293T StAR-luciferase reporter, SF-1/DAX-1 repression relief; actives 1.1% (n = 370,000); AID 652010; inhibition, % at 6.8 µM;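 active = inhibition above the mean over all tested compounds plus 3 SD, cut at about 3.6% in these data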;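 note: 0% = DAX-1 cells with DMSO and 100% = cells lacking DAX-1 with DMSO; higher inhibition means more luminescence from relief of DAX-1 repression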
DAX1 inh-2 = NR0B1 (DAX1) inhibition; actives 0.99% (n = 340,000); HEK293 Gal4-DAX1 luciferase reporter, luminescence; inhibition, % at 6.75 µM;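 active = inhibition above the mean over all tested compounds plus 3 SD, cut at about 4.2% in these data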;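 note: 0% = DAX1-transfected cells with DMSO and 100% = empty-vector control cells with DMSO; inhibition shows as a rise in luminescence from relieved DAX1 repression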
hgDAF12 agonist = activates the H. glycines DAF-12 receptor ligand-binding domain | HEK293 GAL4-hgDAF12 UAS-luciferase reporter, agonist luminescence; normalized to butyrate control | activation, % at 6.8 µM | actives 1.8% (n = 370,000) | AID 687014;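 active = activation above a cutoff set at the mean of all screened compounds plus 3 SD, cut at about 10% in these data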;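 note: 0% = DMSO wells and 100% = sodium butyrate wells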
AHR activator = activates the human aryl hydrocarbon receptor; P35869; AHR-responsive luciferase reporter cells, luminescence; activation, % at 5 µM; actives 2.5% (n = 320,000); AID 2796; in the data active = activation above about 47%;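 note: 0% = vehicle wells and 100% = reference agonist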
hcDAF12 agonist = H. contortus DAF-12 activation, primary screen; activation, % at 6.8 µM; AID 652067; HEK293 hcDAF-12 lit1-tk-luc reporter, luminescence; 0% DMSO, 100% Δ7-dafachronic acid; actives 1.4% (n = 370,000);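 active = activation above the mean of all tested compounds plus 3 SD, cut at about 5.5% in these data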;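 note: 100% = response to 3 µM Δ7-dafachronic acid high control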
DAX1 inh confirm = confirmation of human DAX1 (NR0B1) inhibitors; shares compounds with DAX1 inh-1; actives 87% (n = 2,400); HEK293T StAR-promoter luciferase reporter, SF-1/DAX-1 repression; AID 652134; inhibition, % at 6.8 µM;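 active = inhibition above the average of every tested compound plus 3 SD, cut at about 3.8% in these data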;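 note: 0% = DAX-1 cells with DMSO and 100% = no DAX-1 control cells with DMSO; active compounds raise luminescence by relieving repression of the StAR reporter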
SF1 AF2mut Luc = counter-screen for DAX1 inhibitors: nonselective inhibitors with SF-1 AF2 mutant | shares compounds with DAX1 inh-1 | HEK293 StAR-luciferase, luminescence | inhibition, % at 6.8 µM | actives 78% (n = 2,400) | AID 652136;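 active = inhibition above the mean of all tested compounds plus 3 SD, cut at about 3% in these data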;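 note: 0% = DAX-1 transfected cells with DMSO and 100% = cells without DAX-1 with DMSO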
LXRb hcDAF ctr = activates human LXR-beta, counter-screen for hcDAF-12 agonists | shares compounds with hcDAF12 agonist | HEK293 Gal4-LXR tk-luc reporter, luminescence, 24 h; normalized: DMSO 0%, positive control 100% | activation, % at 6.8 µM | 3,400 tested, under 10 active | AID 743027;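 active = mean percent activation of the reporter above a cutoff set as the average over tested compounds plus their standard deviation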
hcDAF12 ag = hcDAF-12 agonism, confirmation assay; actives 61% (n = 3,400); shares compounds with hcDAF12 agonist; activation, % at 6.8 µM; AID 743032; HEK293 hcDAF-12 lit1-tk-luc reporter, luminescence; % of Δ7-dafachronic acid response;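 active = mean activation across triplicate tests above the threshold derived from the earlier primary screen, cut at about 5.5% in these data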;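 note: 0% = DMSO only wells and 100% = 3 µM Δ7-dafachronic acid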
hgDAF12 conf = hgDAF-12 agonism, confirmation assay | HEK293 GAL4-hgDAF12 luciferase reporter, agonist mode; percent of butyrate response | shares compounds with hgDAF12 agonist | actives 80% (n = 3,300) | activation, % at 6.8 µM;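 active = mean activation over triplicate wells above the hit cutoff derived from the earlier primary screen, cut at about 11% in these data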;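 note: 0% = DMSO low control and 100% = 2 mM sodium butyrate high control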
LXRb DAF12 ctr = LXR-beta agonism as DAF-12 counter-screen | shares compounds with hgDAF12 agonist | HEK293 Gal4-LXR luciferase reporter, 24 h | activation, % at 6.8 µM | 3,300 tested, under 10 active;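 active = mean activation of the triplicate above a set limit carried over from the primary screen, none filed active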
The depositor's hits bear a star; x = no result given.

SMILES	ssDAF12 agonist	DAX1 inh-1	DAX1 inh-2	hgDAF12 agonist	AHR activator	hcDAF12 agonist	DAX1 inh confirm	SF1 AF2mut Luc	hgDAF12 conf	LXRb DAF12 ctr	others
O=C(Nc1nccs1)c1cncc(Br)c1	0	6.3*	1	15*	56*	7.9*	7.6*	6.3*	11*	0	LXRb hcDAF ctr=1;hcDAF12 ag=6.0*
Cc1ccc(-c2nnc(-c3ccc4ccccc4c3)o2)cc1	0	1	2	7	x	3	x	x	x	x
O=C(Nc1ccc(N2CCCC2)cc1)c1ccc(Br)o1	1	6.0*	1	16*	5	9.2*	12*	6.0*	17*	1	LXRb hcDAF ctr=2;hcDAF12 ag=7.9*
COc1cc(OC)cc(-c2oc3cccnc3c2C#CCCO)c1	-1	-2	-2	0	-2	-2	x	x	x	x
Cc1nc(NC(=O)c2csc3ccccc23)sc1C	1.5*	5.1*	2	24*	4	13*	12*	5.0*	20*	1	LXRb hcDAF ctr=2;hcDAF12 ag=9.7*
O=c1c2c(nc3cc(-c4cccc(Cl)c4)[nH]n13)CCC2	1	5.5*	2	15*	27	5	16*	6.7*	14*	1
CCN=C1NN=C(c2c[nH]c3ccccc23)CS1	3.7*	4.9*	1	15*	39	11*	12*	5.8*	20*	1	LXRb hcDAF ctr=1;hcDAF12 ag=12*
CCOCC(=O)Nc1cc(C(=O)NCCc2ccccc2)ccc1Cl	0	4.5*	2	14*	-4	4	9.0*	4.3*	13*	0
Cc1csc(SCc2nnc(-c3ccccc3Br)o2)n1	1	6.5*	2	16*	16	5	14*	8.2*	17*	1
Cc1noc(C)c1S(=O)(=O)Nc1ccc2c(c1)CC(=O)N([C@H](C)CO)C[C@H](C)[C@@H](CN(C)CC1CC1)O2	-1	1	1	-2	0	-1	x	x	x	x
Cn1cc(C(=O)NC2CCCCC2)c(=O)c2cc(S(=O)(=O)N3CCOCC3)ccc21	-1	0	0	0	0	-1	x	x	x	x
CC(C)c1ccc(/C=C/c2ccc(=O)n(C)n2)cc1	0	5.3*	1	19*	24	6.4*	6.7*	3.4*	14*	1
CCn1cc(/C=C(\NC(=O)c2ccccc2)C(=O)NCCN2CCOCC2)c2ccccc21	-1	0	-1	1	x	-2	x	x	x	x
O=C1Nc2ccccc2N(C(=O)c2c(F)cccc2F)C1c1nc2ccccc2[nH]1 (stereo not given)	0	14*	x	23*	x	4	4.2*	3.1*	11*	0
O=C(Nc1nc2cc3c(cc2s1)OCCO3)c1ccncc1	-1	3	3	8	7	0	x	x	x	x
N/C(=N\N=C\c1cccc(O)c1)c1nonc1N	3.2*	7.2*	-1	20*	11	13*	15*	11*	17*	1	LXRb hcDAF ctr=2;hcDAF12 ag=9.0*
CN1CCn2cnc(C(=O)N3CCN(c4ccccc4)CC3)c2C1=O	-1	1	1	3	x	-1	x	x	x	x
CC1=CCC2C(=O)N(c3ccc(C)cc3)C(=O)C2C1 (stereo not given)	-1	1	1	1	0	-1	x	x	x	x
O=C(O)CN1C(=O)NC2(CCOc3ccccc32)C1=O (stereo not given)	-1	0	2	2	1	-2	x	x	x	x
Cc1ccc(-c2nc3ccc(C)cn3c2Cc2ccccn2)cc1	0	5.8*	x	14*	x	3	10*	4.5*	5	1
CCCCN1C(C)=CC(=C2C(=O)c3ccccc3C2=O)C=C1C	0	6.7*	1	22*	-2	7.5*	6.1*	3	12*	1	LXRb hcDAF ctr=2;hcDAF12 ag=11*
Cc1cnc(NC(=O)COc2ccc3c(c2)CCC3)s1	1.3*	13*	1	25*	28	6.1*	14*	5.3*	25*	1
COC(=O)Nc1ccc(S(=O)(=O)N2CCCC(C(=O)N3CCCCCC3)C2)cc1 (stereo not given)	0	0	1	1	1	3	x	x	x	x
Cn1nc(-c2ccccc2)cc1NS(=O)(=O)c1ccccc1	-2	0	1	1	13	-1	x	x	x	x
N#Cc1ccc(C23CC4(C2)[C@H](CN(Cc2cccnc2)[C@@H]4c2ccccc2)C3c2ccccc2)cc1 (stereo not given in full)	-2	-1	0	-2	-2	-3	x	x	x	x
SMILES	ssDAF12 agonist	DAX1 inh-1	DAX1 inh-2	hgDAF12 agonist	AHR activator	hcDAF12 agonist	DAX1 inh confirm	SF1 AF2mut Luc	hgDAF12 conf	LXRb DAF12 ctr	others
O=C(Nc1ccc2c(c1)CCC2)c1ccccc1	0	5.6*	0	17*	6	6.0*	15*	6.5*	19*	1
Cc1ccc(C(=O)NC(C)c2ccc(-n3ccnc3)cc2)c(C)c1 (stereo not given)	-1	-1	0	-2	31	-1	x	x	x	x
CCc1nc2ccc(C(=O)Nc3cccc(OCC(=O)N(C)C)c3)cn2c1N(C)Cc1cc2ccccc2s1	-2	-1	x	1	x	-1	x	x	x	x
O=C(NCCOc1ccccc1F)c1ccc2c(=O)n3c(nc2c1)CCC3	0	8.5*	1	16*	9	5	7.8*	4.5*	12*	1
O=C(NCCc1csc(-c2ccccc2)n1)c1c(F)cccc1F	-1	0	-1	2	-1	-1	x	x	x	x
Fc1ccc2nc(Nc3nc4c(F)cc(F)cc4s3)sc2c1	1	0	0	1	31	4	x	x	x	x
O=C(Nc1ccc2c(c1)OCO2)c1ccc(Cl)cc1Cl	0	16*	0	18*	8	11*	14*	5.0*	17*	1	LXRb hcDAF ctr=2;hcDAF12 ag=6.6*
